Results reported in PubChem BioAssay.

target: Neurogenic locus notch homolog protein 2 (Homo sapiens) (UniProt Q04721); test: small molecules binding Notch2 protein – biochemical, small-molecule microarray, 635 nm fluorescence, stem cell growth factors, primary screen (AID 1073); details: higher = more signal
Sequence (Q04721 whole entry, looked up): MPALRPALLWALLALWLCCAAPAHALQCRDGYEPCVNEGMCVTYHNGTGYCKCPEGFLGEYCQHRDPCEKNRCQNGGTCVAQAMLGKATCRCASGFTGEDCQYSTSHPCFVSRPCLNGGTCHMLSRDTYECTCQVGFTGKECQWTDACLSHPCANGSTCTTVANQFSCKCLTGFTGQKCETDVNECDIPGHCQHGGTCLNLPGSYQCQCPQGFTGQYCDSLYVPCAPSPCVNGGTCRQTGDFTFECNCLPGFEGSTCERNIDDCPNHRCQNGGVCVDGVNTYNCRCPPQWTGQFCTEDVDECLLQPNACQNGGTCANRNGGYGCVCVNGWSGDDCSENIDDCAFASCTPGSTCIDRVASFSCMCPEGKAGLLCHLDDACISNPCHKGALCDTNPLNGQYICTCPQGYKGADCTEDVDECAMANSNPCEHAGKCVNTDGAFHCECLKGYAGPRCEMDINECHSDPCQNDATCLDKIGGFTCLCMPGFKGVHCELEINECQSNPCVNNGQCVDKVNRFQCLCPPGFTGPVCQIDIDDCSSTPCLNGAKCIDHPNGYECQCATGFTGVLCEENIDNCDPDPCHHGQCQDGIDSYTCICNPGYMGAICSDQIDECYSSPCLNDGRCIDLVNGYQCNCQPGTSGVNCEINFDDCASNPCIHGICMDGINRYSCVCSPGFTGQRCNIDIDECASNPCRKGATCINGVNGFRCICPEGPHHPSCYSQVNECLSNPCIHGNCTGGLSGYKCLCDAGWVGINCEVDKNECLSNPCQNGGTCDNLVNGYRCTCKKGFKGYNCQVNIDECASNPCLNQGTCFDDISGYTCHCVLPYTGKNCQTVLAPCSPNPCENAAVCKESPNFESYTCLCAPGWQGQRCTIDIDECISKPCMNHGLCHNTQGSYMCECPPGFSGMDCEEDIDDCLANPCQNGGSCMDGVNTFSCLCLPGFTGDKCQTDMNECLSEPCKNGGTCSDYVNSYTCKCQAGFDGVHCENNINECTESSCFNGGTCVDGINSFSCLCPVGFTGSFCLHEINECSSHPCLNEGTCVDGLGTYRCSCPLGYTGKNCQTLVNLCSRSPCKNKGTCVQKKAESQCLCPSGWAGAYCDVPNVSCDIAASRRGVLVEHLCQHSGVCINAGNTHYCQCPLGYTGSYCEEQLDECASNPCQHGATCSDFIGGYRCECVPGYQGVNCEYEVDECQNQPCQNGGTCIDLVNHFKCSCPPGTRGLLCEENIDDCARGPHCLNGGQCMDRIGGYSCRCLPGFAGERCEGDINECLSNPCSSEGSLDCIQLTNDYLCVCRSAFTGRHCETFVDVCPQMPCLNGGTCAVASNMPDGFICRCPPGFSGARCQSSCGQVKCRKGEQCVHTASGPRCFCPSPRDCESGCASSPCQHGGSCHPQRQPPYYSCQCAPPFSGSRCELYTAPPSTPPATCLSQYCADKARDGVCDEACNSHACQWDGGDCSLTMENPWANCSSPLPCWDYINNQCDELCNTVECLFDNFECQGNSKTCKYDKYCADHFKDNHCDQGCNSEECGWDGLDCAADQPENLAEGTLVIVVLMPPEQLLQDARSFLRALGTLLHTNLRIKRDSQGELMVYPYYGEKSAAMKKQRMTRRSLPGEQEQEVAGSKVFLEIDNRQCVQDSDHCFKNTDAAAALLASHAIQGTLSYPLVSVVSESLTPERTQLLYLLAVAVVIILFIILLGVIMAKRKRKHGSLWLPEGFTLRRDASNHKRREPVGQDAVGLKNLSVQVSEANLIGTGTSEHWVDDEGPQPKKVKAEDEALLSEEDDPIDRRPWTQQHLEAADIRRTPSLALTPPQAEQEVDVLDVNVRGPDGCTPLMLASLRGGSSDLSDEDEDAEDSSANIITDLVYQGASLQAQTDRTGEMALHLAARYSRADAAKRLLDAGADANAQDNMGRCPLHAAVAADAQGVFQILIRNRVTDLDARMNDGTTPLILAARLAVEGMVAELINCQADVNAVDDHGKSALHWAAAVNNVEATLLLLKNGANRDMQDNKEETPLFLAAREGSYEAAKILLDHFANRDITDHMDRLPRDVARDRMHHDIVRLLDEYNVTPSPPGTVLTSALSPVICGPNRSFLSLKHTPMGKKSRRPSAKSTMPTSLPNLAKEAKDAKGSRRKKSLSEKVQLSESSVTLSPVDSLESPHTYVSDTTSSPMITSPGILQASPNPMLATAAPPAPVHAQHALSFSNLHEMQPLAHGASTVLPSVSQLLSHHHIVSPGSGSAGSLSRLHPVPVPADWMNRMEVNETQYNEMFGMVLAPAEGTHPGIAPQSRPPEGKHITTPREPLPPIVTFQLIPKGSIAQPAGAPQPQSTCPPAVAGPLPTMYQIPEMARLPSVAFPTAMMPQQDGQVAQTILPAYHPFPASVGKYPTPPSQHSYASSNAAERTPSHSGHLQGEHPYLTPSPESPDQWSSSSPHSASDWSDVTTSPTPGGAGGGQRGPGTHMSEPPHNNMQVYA

Going from `C=CC(=C)[C@H]1Oc2ccccc2S(=O)(=O)N2CCC[C@@H]12` to `C=C(CC1([C@@H](NP(=O)(c2ccccc2)c2ccccc2)[C@H]2C[C@@H]2CCCC)CC1)c1ccccc1`, the composite z-score rises from -0.128 to 1.42.

Going from `C=C[C@@H](COC(=O)OC(C)(C)C)N(Cc1ccc(OC)cc1)S(=O)(=O)c1ccc(Br)cc1` to `CCS[C@H]1[C@@H](C(=O)O)[C@H](c2ccc(C)cc2)N(S(=O)(=O)c2ccc(C)cc2)[C@@H]1CC`, the composite z-score rises from 0.779 to 1.36.

Compared with `COCC(=C=CC[C@@H](O)c1cccc(OCCO)c1)C[C@@H](O)c1ccccn1`, `O=C(CS)NCCCCCCNC(=O)[C@@H]1C[C@@H]2C(=O)NCC(=O)N2[C@@H]1c1cccc(OCCO)c1` is lower in composite z-score: -0.17 for the first, -0.599 for the second.

First: COC(=O)[C@@]1(Cc2ccc(F)cc2)[C@H]2c3cc(C(=O)N(C)C)n(Cc4cc(F)c(F)c(F)c4)c3C[C@H]2CN1C(=O)c1ccccc1
Second: COC(=O)[C@@]1(Cc2ccc(F)cc2)[C@H]2c3cc(C(=O)N(C)C)n(Cc4ccccc4)c3C[C@H]2CN1C(=O)c1ccccc1
The composite z-score of the first is higher: 1.77 for the first, 1.58 for the second.

First: CN(C)CCCC[C@@H]1NC(=O)[C@H]2C[C@@H](C(=O)NCCCCCCN)[C@@H](c3ccc(O)cc3)N2C1=O
Second: CN(C)CCCCCCNC(=O)[C@H]1C[C@H]2C(=O)N[C@@H](CCCCN)C(=O)N2[C@H]1c1cccc(OCCO)c1
The composite z-score of the first is lower: 1.37 for the first, 1.65 for the second.

Compared with `CC(C)=CCCC(C)=CC(O)C1C=CC2C(=O)N(C)C(=O)C2N1Nc1ccccc1` (configuration not stated), `CCC(CC)C(O)C1C=CC2C(=O)NC(=O)C2N1Nc1ccc(Cl)cc1Cl` (configuration not stated) is lower in composite z-score: 1.6 for the first, 1.42 for the second.
